# Hits are enriched below; roughly 9.5% of the tested compounds scored in any of these assays.
# NS1 function inh – inhibitors of influenza NS1 protein function; AID 2326; 270,000 tested, 0.4% active; Potency, µM (titrated, usually from 46.1 µM), for the others: at the highest dose activity, positive = more growth; note: actives are rising curves; nearly all actives have a fitted effect of over 50% in size
#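 S. cerevisiae expressing influenza A NS1, grown in glucose, washed, then diluted 1:100 into pH 6.0 -URA galactose medium with 23 nl compound. Growth recovery read as OD600; NS1-free strain serves as control.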
# Pf growth 48h – inhibits P. falciparum growth in the first generation, 48 h | P. falciparum luciferase growth in erythrocytes, 48 h | Potency, µM (titrated, usually from 28.7 µM), without a hit: top-dose activity change, negative = inhibition, most hits filed as inhibitors | 310,000 tested, 5.9% active | AID 504832; active = well fitted inhibition curve with a large enough effect; inconclusive = small, poorly fitted or top-dose-only effect, or another doubt; inactive = no such curve, though single readings can be large or run the other way; note: % is set by controls: 0 for no effect and ±100 for the full control effect
#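 Here the parasites carry a stable luciferase gene and grow inside erythrocytes in Albumax-based RPMI medium with compound for one erythrocytic cycle. Activity is scored as loss of luminescent signal.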
# SARS PLpro yeast – inhibitors of SARS-CoV papain-like protease in yeast; S. cerevisiae expressing SARS-CoV PLpro, growth rescue; Potency, µM (series often up to 32.9 µM), without a hit: at the highest dose activity, positive = growth rescue, most hits filed as activators; 330,000 tested, 0.19% active; note: 0% is about no effect; nearly all actives have a fitted effect of over 55% in size
# RE007 growth inh – less growth of the S. pombe RE007 Vpr strain. 360,000 tested, 0.21% active. Potency, µM (top dose mostly 92.2 µM), for inactives: top-dose activity change, negative = less growth, actives largely listed as inhibitors. S. pombe RE007 Vpr strain, BacTiter-Glo ATP luminescence, 24 h; active = well fitted falling curve with a large enough effect; inconclusive = small, poorly fitted or top-dose-only effect; inactive = no such curve, though single readings can be large or run the other way; note: % is set by controls: 0 for no effect and ±100 for the full control effect; nearly all actives have a fitted effect of over 50% in size
#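 Fission yeast strain RE007, carrying one chromosomally integrated HIV-1 vpr copy, was seeded at OD 0.01 in PMG+AL medium with 23 nL pinned compound. After 24 h at 30 °C and 99% humidity, viability was read by BacTiter-Glo luminescence.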
# Pf growth 96h – inhibits malaria parasite growth, 96 h | 320,000 tested, 6.9% active | P. falciparum luciferase reporter growth, 96 h | Potency, µM (highest dose often 28.7 µM), for inactives: top-dose activity change, negative = inhibition, hits mostly inhibitors | AID 504834; active = well fitted inhibition curve with a large enough effect; inconclusive = small, poorly fitted or top-dose-only effect, or another doubt; inactive = no such curve, though single readings can be large or run the other way; note: % is set by controls: 0 for no effect and ±100 for the full control effect
#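 P. falciparum expressing integrated firefly luciferase grown in erythrocytes (2% hematocrit, 0.05% parasitemia final) with compounds for 96 hours at 37 C, 5% CO2. Growth inhibition read as loss of luminescence after adding luciferase detection reagent.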
# * marks the source's active call; other numbers are inactive results; ? = inconclusive; . = no result shown; [ ] = another dose, or the depositor's remark. Unless noted, calls come from the whole dose curve. Potency is the fitted concentration of half-maximal effect.
SMILES,NS1 function inh,Pf growth 48h,SARS PLpro yeast,RE007 growth inh,Pf growth 96h
O=C1c2ccccc2C(Nc2ccc(S(=O)(=O)N3CCCCCC3)cc2)N1c1ccccn1 (stereo not given),11%,.,-1%,2%,-25%
Cn1c(=O)n(CC(=O)N2CCC3(CC2)OCCO3)c(=O)c2ccccc21,3%,43%,1%,-7%,1.7µM*
CN(C)CC/C=C1\c2ccccc2Sc2cc(F)c(Cl)cc21,.,.,.,4%,.
O=C(c1cc2c(=O)n3ccccc3nc2s1)N1CCN(Cc2ccc3c(c2)OCO3)CC1,0%,-12%,1%,-2%,6.6µM*
COc1ccccc1[C@]1(C)ON(c2ccccc2C(F)(F)F)C1=O,.,1µM*,0%,11%,0.83µM*
NC(N)=NC(N)=Nc1ccc(C(=O)O)cc1,-3%,.,.,.,.
CC(=O)N/C(=C\c1ccccc1)C(=O)OCC(=O)NC1CCS(=O)(=O)C1 (stereo not given),.,13%,5%,-4%,-9%
COc1c(OC(C)=O)ccc(/C=C/c2ccc3cccc(OCc4ccccc4)c3n2)c1[N+](=O)[O-],20%,1.9µM*,14%,-4%,?
Cc1ccc(CNC(=O)c2cc3cc(Br)ccc3oc2=N)cc1,0%,5%,-4%,-17%,23%
COc1ccc(C(=O)c2c3ccccc3[n+]([O-])n2CCC(N)=O)cc1,.,?,2%,10%,33%
Cc1cccc(-c2cc(C(=O)N3CCCc4ccccc43)c3ccccc3n2)c1,15%,8.3µM*,-21%,-7%,?
O=C1NCN(c2ccccc2)C12CCN(CCCC(c1ccc(F)cc1)c1ccc(F)cc1)CC2,4%,1.9µM*,-7%,-9%[18.4 µM],3.7µM*
O=C(NC1CCCC1)c1cc(-c2cccc(Cl)c2)on1,-20%,79%,-8%,6%,?
COc1ccc(C(=O)Nc2ccc3c(c2)OCCO3)cc1S(=O)(=O)N1CCOCC1,.,?,-17%,-22%,10µM*
CCN(CC)S(=O)(=O)c1ccc(N2CCOCC2)c(NC(=O)c2cc(C)cc(C)c2)c1,19%,10µM*,-15%,-5%,?
COc1ccc(C2/C(=C(/O)c3ccc(C)cc3)C(=O)C(=O)N2c2ccccn2)cc1 (stereo not given),2%,32%,1%,-19%,9%
CCC[N+]1(CC#CC(O)(c2ccccc2)C2CCCCC2)CCCCC1 (stereo not given),2%,1.7µM*,3%,-8%,-22%
CNC(=O)CS(=O)CC(=O)Nc1cc(OCCOC)c(Cl)cc1Cl (stereo not given),2%,-3%,2%,10%,26%
COc1ccccc1C(=O)NNC(=O)c1ccc(Br)o1,-9%,109%,0%,-21%,-2%
O=C(NCC(c1cccs1)N1CCOCC1)C1CCN(S(=O)(=O)c2c(Cl)cccc2Cl)CC1 (stereo not given),.,13µM*,-6%,2%,?
CC1CCN(S(=O)(=O)CCNC(=O)c2ccccc2)CC1,.,?,5%,21%,10%
N/C(=N\OC(=O)c1ccc(Cl)cc1)c1ccc(Cl)cc1,3%,?,-94%,?,2.6µM*
CC(C)C[C@]1(c2ccccc2)ON(c2ccccc2C(F)(F)F)C1=O,.,9.3µM*,0%,7%,?
COc1ccccc1NC(=O)c1ccccc1Nc1ccccc1,6%,5.2µM*,-7%,?,?
O=C(c1ccccc1)C(CN1CCCC1)c1ccccc1 (stereo not given),-28%,?,-46%,?,12µM*
SMILES,NS1 function inh,Pf growth 48h,SARS PLpro yeast,RE007 growth inh,Pf growth 96h
Cc1c(C(=O)N2CCOCC2)sc(NC(=O)c2ccc([N+](=O)[O-])cc2)c1C#N,1%,-17%,-11%,1%,29%
Cc1cc2nc(/N=C(\N)NC(=O)C(C)C)nc(C)c2cc1C,0%,2.6µM*,-1%,-12%,2.6µM*
Cc1nonc1CN(C)C(=O)CC1C(=O)NCCN1Cc1c(F)cccc1Cl (stereo not given),3%,17%,-1%,-3%,0%
CC(NS(=O)(=O)c1c(N)n(C)c(=O)n(C)c1=O)c1ccccc1 (stereo not given),-8%,3%,-6%,-15%,2%
Cc1ccccc1CN1CCc2c(OCC(=O)N3CCCc4ccccc43)cccc2C1=O,5%,?,8%,-2%,15µM*
Cc1ccc(N(Cc2ccccc2)C(=O)c2ccc(S(=O)(=O)N3CCOCC3)cc2)cc1,.,13µM*,2%,1%,?
CN1c2ccccc2-c2nc3ccccc3n2C1c1ccccn1 (stereo not given),-134%,9.3µM*,-9%,-3%,.
CSc1ccc2c(c1)c(CCN)c(C)n2Cc1ccccc1Cl,13%,.,.,.,.
O=C1[C@H]2[C@@H](c3ccccc3)N[C@]3(CCCN(CC4CCCCC4)C3=O)[C@H]2C(=O)N1Cc1ccccc1,.,.,.,3%,.
CCn1ccnc1CN(C)C(=O)CC1C(=O)NCCN1Cc1c(F)cccc1Cl (stereo not given),-4%,48%,0%,-5%,10µM*
O=C(O)c1ccccc1C(=O)NCc1ccc2c(c1)OCO2,-1%,17%,3%,4%,61%
CCOC(=O)c1c(C)c(C(=O)NCc2ccco2)c(C)n1CC,.,-20%,-3%,3%,42%
CC(C)(C)c1cc(Cl)ccc1OCCn1ccnc1,-78%,5.9µM*,-10%,0%,?
COc1ccc(C(CNC(=O)c2cccc(NS(=O)(=O)c3ccc(C)c(F)c3)c2)N(C)C)cc1 (stereo not given),.,?,-5%,-4%,12µM*
Cc1ccc(N(Cc2ccccc2)C(=O)Cc2ccc(S(=O)(=O)N3CCOCC3)s2)cc1,.,13µM*,1%,-1%,?
COc1cc(C2CC(=O)c3c([nH]c(C(=O)OCCOC(C)C)c3C)C2)cc(OC)c1OC (stereo not given),-31%,7.4µM*,-2%,5%,?
CCCOC(=O)c1ccc(Oc2cn[nH]c2-c2ccc(OCC(=O)NN)cc2O)cc1,?,?,1%,4%,9.3µM*
O=[N+]([O-])c1ccc(Cl)c(S(=O)(=O)N2CCCCCC2)c1,-19%,-19%,-8%,7%,10µM*
COc1ccc2c(c1O)-c1cccc3c1C(C2)N(C)CC3 (stereo not given),6%,.,.,.,.
COc1cc(NC(=O)CNC(=O)Cn2cnc3sc(C)c(C)c3c2=O)cc(OC)c1OC,.,.,.,-18%,.
CN1CCN(c2ccc(Nc3ccnc4cc(Cl)ccc34)cc2)CC1,4%,0.026µM*,4%,-1%,?
OCCN1CCN(CC/C=C2/c3ccccc3Sc3ccc(Cl)cc32)CC1,.,10µM*,.,19%,9.3µM*
O=S1(=O)CC(N2CCSCC2)CN1Cc1cn(Cc2cccc(C(F)(F)F)c2)nn1 (stereo not given),.,.,.,-6%,.
Cc1ccc(-c2cc3c(n2-c2ccc(C(=O)O)cc2)CCCC3=O)cc1,13%,4%,5%,-15%,-1%
CCN(CC)c1ccc2cc(C(=O)NCc3ccc(F)cc3)c(=N)oc2c1,14%,?,0%,.,1.7µM*
COC(=O)[C@@]1(Cc2ccc(F)cc2)[C@H]2c3cc(C(=O)N(C)C)n(CC4CC4)c3C[C@H]2CN1C(=O)c1ccccc1,.,.,.,-4%,.
COC(=O)c1ccccc1NC(=O)CSc1nc2ccsc2c(=O)n1CCCCC(=O)O,.,.,.,5%,.
COC(=O)c1ccc(S(=O)(=O)c2ccc(Cl)cc2)c(N)c1,-2%,-14%,-1%,-5%,1%
NS(=O)(=O)c1ccc(CCNC(=O)CSc2nc3ccccc3c(=O)n2CC2CCCO2)cc1 (stereo not given),-13%,?,3%,-17%,?
